Measurements reported in PubChem BioAssay (EPA / NIEHS).
Inconclusive results are not listed. Active and inactive are the calls of the source. How the source made its calls, unless noted: active means hit-call score of the fitted dose curve at least 0.9, where 1 is the maximum; inactive means score below 0.9.

What was measured:
[1] = ACEA_ER_80hr: ACEA Biosciences xCELLigence Real-Time Cell Analysis on Estrogen Receptor Agonism for Proliferation (AID 2282667; active means hit-call score of the fitted dose curve at least 0.9, where 1 is the maximum); conditions: T47D proliferation, impedance (xCELLigence), 80 h
Summary of the method: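 T-47D cells monitored by electrical impedance (xCELLigence) with compound present throughout; 80 h timepoint, positive-direction fitting versus DMSO. Eight-point 1:4 dilutions from 100 uM final, duplicate plates.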

[2] = ATG_CRE_CIS: Attagene CIS-FACTORIAL HepG2 Assay for human cAMP Responsive Element (CRE) binding protein 3 (AID 2282926); conditions: HepG2 CRE cis-reporter, Attagene multiplexed mRNA; actives raise or lower the signal
Summary of the method: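 Induced reporter mRNA from a CRE cis element, measured in HepG2 among many multiplexed units at 24 h. Detection used RT-PCR plus capillary electrophoresis of fluorescent fragments; DMSO served as negative control.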

[3] = molecular target: CCAAT/enhancer-binding protein beta (Homo sapiens) (UniProt P17676); test: ATG_C_EBP_CIS: Attagene CIS-FACTORIAL HepG2 Assay for human CCAAT/Enhancer Binding Protein (C/EBP) beta (AID 2282927); conditions: HepG2 Attagene cis-factorial transcription factor reporter; actives raise or lower the signal
Summary of the method: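 Changes in reporter mRNA, rather than exogenous chimeric receptor activity, reflect native C/EBP signalling in transfected HepG2 cells dosed for 24 h; transcripts are detected by RT-PCR and capillary electrophoresis.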

[4] = ATG_DR4_LXR_CIS: Attagene CIS-FACTORIAL HepG2 Assay for human Liver X Receptor (LXR), DR4 submotif (AID 2282929); conditions: HepG2 Attagene DR4 cis-reporter, mRNA transcription; actives raise or lower the signal
Summary of the method: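 Total RNA from 24 h-treated, MRTU-transfected HepG2 cells underwent reverse transcription, PCR, fluorescent primer extension and restriction digestion before capillary electrophoresis. Both increases and decreases in reporter signal were fitted against DMSO.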

[5] = ATG_AP_1_CIS: Attagene CIS-FACTORIAL HepG2 Assay for human Activator Protein 1 (AP-1) (AID 2282931); conditions: HepG2 Attagene cis-factorial AP-1 reporter mRNA; actives raise or lower the signal
Summary of the method: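 HepG2, transient cis-reporter transfection; 24 h; readout RT-PCR/CE fluorescence; DMSO baseline, gain and loss fitted.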

[6] = ATG_AP_2_CIS: Attagene CIS-FACTORIAL HepG2 Assay for human Activator Protein 2 (AP-2) (AID 2282932); conditions: HepG2 AP-2 cis-reporter, Attagene transcription factor profiling; actives raise or lower the signal
Summary of the method: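 Endogenous transcription factor activity is reported through transfected multiplex reporter constructs in HepG2, after 24 h of compound exposure. Transcripts were quantified by RT-PCR and capillary electrophoresis of fluorescent fragments. Bidirectional fit against DMSO.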

[7] = ATG_BRE_CIS: Attagene CIS-FACTORIAL HepG2 Assay for human Bone Morphogenetic Protein (BMP) Response Element (BRE) (AID 2282933); conditions: HepG2 BMP response element reporter, Attagene transcription factor profiling; actives raise or lower the signal
Summary of the method: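 Fluorescence-labelled reporter cDNA fragments, separated by capillary electrophoresis, gave the signal for this component of a 52-readout multiplex. HepG2 cells were transfected, exposed to chemicals for 24 h, and compared with DMSO using bidirectional fitting.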

[8] = molecular target: Transcription factor E2F1 (Homo sapiens) (UniProt Q01094); test: ATG_E2F_CIS: Attagene CIS-FACTORIAL HepG2 Assay for human E2F Transcription Factor 1 (AID 2282935); conditions: HepG2 Attagene cis-reporter, E2F reporter RNA transcripts; actives raise or lower the signal
Summary of the method: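 Gain or loss of reporter transcript, fitted against DMSO, reflects E2F1-driven transcription. Transiently transfected HepG2 dosed 24 h before RNA isolation. Quantified by fluorescent RT-PCR products separated by capillary electrophoresis.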

[9] = ATG_E_Box_CIS: Attagene CIS-FACTORIAL HepG2 Assay for human Enhancer Box (E-box) (AID 2282936); conditions: HepG2 E-box cis-reporter transcription, actives raise or lower the signal
Summary of the method: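 E-box-driven reporter transcripts measured in transiently transfected HepG2 after 24 h exposure: RNA reverse-transcribed, PCR-amplified, fluorescently labelled, digested and resolved by capillary electrophoresis. Gain or loss relative to DMSO.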

[10] = ATG_M_61_CIS: Attagene CIS-FACTORIAL HepG2 Assay for M61 Transcription Factor (Internal Marker) (AID 2282937); conditions: HepG2 Attagene CIS-FACTORIAL M61 internal marker reporter; actives raise or lower the signal
Summary of the method: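 Transfect HepG2 with MRTUs; dose 24 h; isolate RNA; reverse-transcribe with DNase I treatment; PCR-amplify, FAM-label and cut with HpaI for 2 h at 37 C; resolve by CE. Bidirectional fitting against DMSO.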

[11] = ATG_EGR_CIS: Attagene CIS-FACTORIAL HepG2 Assay for human Early Growth Response 1 (EGR1) (AID 2282938); conditions: HepG2 Attagene CIS-FACTORIAL EGR reporter mRNA; actives raise or lower the signal
Summary of the method: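 After a 24 h treatment of transiently transfected HepG2 cells, total RNA was reverse-transcribed and reporter sequences PCR-amplified, labelled and run on capillary electrophoresis. Reporters sit under cis-regulatory promoters sensing endogenous factors.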

[12] = ATG_M_19_CIS: Attagene CIS-FACTORIAL HepG2 Assay for M19 Transcription Factor (Internal Marker) (AID 2282939); conditions: HepG2 Attagene CIS-FACTORIAL M19 internal marker reporter; actives raise or lower the signal
Summary of the method: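 HepG2, MRTU transient transfection, 24 h dosing. Total RNA → RT-PCR → 6-FAM primer extension → HpaI digest → CE fluorescence. Bidirectional curve fit, DMSO negative control.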

[13] = ATG_ERE_CIS: Attagene CIS-FACTORIAL HepG2 Assay for Estrogen Response Element (ERE) (AID 2282940); conditions: HepG2 ERE cis-reporter, Attagene RNA transcript; actives raise or lower the signal
Summary of the method: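 After a 24 h chemical treatment, RNA from reporter-transfected HepG2 cells is reverse-transcribed, PCR-amplified and fluorescently labelled. Fragments separated by capillary electrophoresis give reporter signal; DMSO serves as negative control.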

[14] = ATG_Ets_CIS: Attagene CIS-FACTORIAL HepG2 Assay for human Erythroblast Transformation Specific (ETS) (AID 2282941); conditions: HepG2 ETS cis-reporter transcription, actives raise or lower the signal
Summary of the method: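 Bidirectional fit versus DMSO of reporter mRNA signal, detected by RT-PCR and capillary electrophoresis in HepG2 cells transiently transfected with cis-element reporters and dosed 24 h.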

[15] = molecular target: Hepatocyte nuclear factor 3-beta (Homo sapiens) (UniProt Q9Y261); test: ATG_FoxA2_CIS: Attagene CIS-FACTORIAL HepG2 Assay for human Forkhead box A2 (FOXA2) (AID 2282942); conditions: HepG2 cis-reporter transcription factor activity, 24 h; actives raise or lower the signal
Summary of the method: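 24 h dosing of HepG2 bearing cis-reporter constructs; mRNA readout by RT-PCR/CE fluorescence; bidirectional fit, DMSO baseline.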

[16] = ATG_FoxO_CIS: Attagene CIS-FACTORIAL HepG2 Assay for human Forkhead box O (FoxO) (AID 2282943); conditions: HepG2 Attagene cis-reporter, FoxO element, mRNA; actives raise or lower the signal
Summary of the method: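 Human hepatoma HepG2 cells carry transiently introduced reporter transcription units controlled by cis promoter elements. Chemical treatment lasted 24 h, and mRNA signal was compared with DMSO.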

[17] = ATG_GATA_CIS: Attagene CIS-FACTORIAL HepG2 Assay for human GATA Binding Protein (AID 2282944); conditions: HepG2 GATA cis-element reporter, Attagene multiplex mRNA; actives raise or lower the signal
Summary of the method: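 Cells: HepG2, transiently transfected with cis-regulated reporter transcription units. Exposure: 24 h. Detection: RT-PCR plus capillary electrophoresis of FAM-labeled fragments. Analysis: bidirectional, DMSO as baseline.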

[18] = molecular target: Aryl hydrocarbon receptor (Homo sapiens) (UniProt P35869); test: ATG_Ahr_CIS: Attagene CIS-FACTORIAL HepG2 Assay for human Aryl Hydrocarbon Receptor (Ahr) (AID 2282930); conditions: HepG2 AhR cis-factorial reporter transcription; actives raise or lower the signal
Summary of the method: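 HepG2, transient MRTU (cis) transfection, 24 h exposure. RNA → cDNA → PCR → 6-FAM primer extension → HpaI 2 h 37 C → CE. Fit: bidirectional, DMSO baseline.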

[19] = molecular target: Retinoic acid receptor alpha (Homo sapiens) (UniProt P10276); test: ATG_DR5_RAR_CIS: Attagene CIS-FACTORIAL HepG2 Assay for human Retinoic Acid Receptor Alpha (RARE), DR5 submotif (AID 2282934); conditions: HepG2 Attagene cis-factorial RARE DR5 reporter, mRNA; actives raise or lower the signal
Summary of the method: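 HepG2, transient cis-reporter transfection, 24 h exposure. mRNA readout: RT-PCR, FAM label, HpaI cut, capillary electrophoresis. DMSO baseline, gain/loss fitting.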

Measured: AC50

CCAAT/enhancer-binding protein beta (Homo sapiens), sequence (P17676 whole entry, looked up): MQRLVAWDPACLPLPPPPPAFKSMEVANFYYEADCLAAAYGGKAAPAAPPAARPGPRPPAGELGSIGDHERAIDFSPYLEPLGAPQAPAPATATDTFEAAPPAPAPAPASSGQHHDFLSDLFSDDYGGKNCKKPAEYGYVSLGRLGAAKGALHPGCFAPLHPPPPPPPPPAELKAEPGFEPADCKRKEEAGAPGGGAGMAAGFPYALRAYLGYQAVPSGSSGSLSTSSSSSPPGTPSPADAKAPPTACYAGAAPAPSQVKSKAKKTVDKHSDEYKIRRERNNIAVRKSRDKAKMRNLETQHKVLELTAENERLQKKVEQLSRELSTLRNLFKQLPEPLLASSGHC
Transcription factor E2F1 (Homo sapiens), sequence (Q01094 whole entry, looked up): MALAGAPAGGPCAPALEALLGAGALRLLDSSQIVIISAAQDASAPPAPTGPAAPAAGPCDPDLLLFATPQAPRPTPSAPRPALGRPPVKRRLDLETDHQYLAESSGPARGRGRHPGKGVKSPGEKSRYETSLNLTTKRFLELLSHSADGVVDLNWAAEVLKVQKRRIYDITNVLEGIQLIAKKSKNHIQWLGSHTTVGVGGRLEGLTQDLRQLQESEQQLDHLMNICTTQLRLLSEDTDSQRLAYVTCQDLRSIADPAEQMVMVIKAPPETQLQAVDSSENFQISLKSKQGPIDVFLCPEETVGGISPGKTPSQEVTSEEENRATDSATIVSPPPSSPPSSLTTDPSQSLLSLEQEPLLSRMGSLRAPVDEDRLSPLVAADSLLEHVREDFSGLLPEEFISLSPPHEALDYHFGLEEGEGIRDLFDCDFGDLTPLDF
Retinoic acid receptor alpha (Homo sapiens), sequence (P10276 whole entry, looked up): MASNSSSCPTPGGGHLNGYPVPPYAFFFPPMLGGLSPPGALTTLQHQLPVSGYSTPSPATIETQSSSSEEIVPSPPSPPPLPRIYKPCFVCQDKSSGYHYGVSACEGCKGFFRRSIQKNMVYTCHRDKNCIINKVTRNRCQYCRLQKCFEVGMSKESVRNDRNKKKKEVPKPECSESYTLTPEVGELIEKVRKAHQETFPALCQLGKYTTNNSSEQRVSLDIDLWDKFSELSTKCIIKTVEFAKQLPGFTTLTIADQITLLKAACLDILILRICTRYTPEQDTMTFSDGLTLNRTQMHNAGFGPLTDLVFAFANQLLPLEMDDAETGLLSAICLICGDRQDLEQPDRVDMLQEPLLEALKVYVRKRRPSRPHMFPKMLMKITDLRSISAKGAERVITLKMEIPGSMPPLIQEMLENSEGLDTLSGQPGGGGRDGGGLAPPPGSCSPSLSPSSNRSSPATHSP
Hepatocyte nuclear factor 3-beta (Homo sapiens), sequence (Q9Y261 whole entry, looked up): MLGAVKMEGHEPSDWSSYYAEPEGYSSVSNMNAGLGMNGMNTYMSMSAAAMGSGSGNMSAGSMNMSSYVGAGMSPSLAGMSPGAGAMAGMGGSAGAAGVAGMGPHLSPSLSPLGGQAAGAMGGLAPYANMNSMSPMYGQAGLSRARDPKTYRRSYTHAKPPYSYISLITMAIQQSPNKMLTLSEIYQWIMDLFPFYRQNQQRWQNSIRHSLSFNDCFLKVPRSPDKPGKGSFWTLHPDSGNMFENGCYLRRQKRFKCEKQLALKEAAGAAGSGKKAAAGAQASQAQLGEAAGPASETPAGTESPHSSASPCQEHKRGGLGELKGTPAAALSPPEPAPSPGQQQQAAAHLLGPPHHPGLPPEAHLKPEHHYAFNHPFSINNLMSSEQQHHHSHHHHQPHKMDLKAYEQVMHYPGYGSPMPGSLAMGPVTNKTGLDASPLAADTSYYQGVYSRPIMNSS
Aryl hydrocarbon receptor (Homo sapiens), sequence (P35869 whole entry, looked up): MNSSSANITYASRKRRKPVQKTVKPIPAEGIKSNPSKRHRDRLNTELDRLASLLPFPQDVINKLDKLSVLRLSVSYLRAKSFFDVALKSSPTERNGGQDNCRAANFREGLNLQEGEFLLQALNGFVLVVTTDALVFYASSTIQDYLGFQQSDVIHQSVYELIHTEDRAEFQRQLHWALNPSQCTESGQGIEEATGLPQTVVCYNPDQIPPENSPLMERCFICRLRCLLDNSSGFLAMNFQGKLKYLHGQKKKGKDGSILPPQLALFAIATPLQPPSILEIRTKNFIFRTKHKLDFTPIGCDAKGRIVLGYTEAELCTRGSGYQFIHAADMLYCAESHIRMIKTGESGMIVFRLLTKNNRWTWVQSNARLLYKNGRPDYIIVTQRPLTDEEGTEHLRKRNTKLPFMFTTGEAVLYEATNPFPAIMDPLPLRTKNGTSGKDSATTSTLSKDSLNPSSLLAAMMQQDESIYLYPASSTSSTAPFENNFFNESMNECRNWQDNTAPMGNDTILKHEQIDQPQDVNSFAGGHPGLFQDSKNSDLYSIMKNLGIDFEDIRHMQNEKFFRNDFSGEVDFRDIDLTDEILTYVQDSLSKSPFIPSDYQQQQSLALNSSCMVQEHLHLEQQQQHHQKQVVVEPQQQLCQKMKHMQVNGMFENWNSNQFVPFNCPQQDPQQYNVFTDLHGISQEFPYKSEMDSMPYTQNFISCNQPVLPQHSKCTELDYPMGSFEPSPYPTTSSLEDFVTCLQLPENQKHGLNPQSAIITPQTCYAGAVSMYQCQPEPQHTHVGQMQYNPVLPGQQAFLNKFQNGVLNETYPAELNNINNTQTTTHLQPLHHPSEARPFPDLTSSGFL

O=C1c2c(O)ccc(Nc3ccc(CCO)cc3)c2C(=O)c2c([N+](=O)[O-])ccc(O)c21
active: [5] 17.7 µM
not listed: [18] | [19]
inactive: all other assays above

Cc1cc(O)c(C(C)(C)C)cc1C(C)(C)C
active: [5] 11.1 µM | [9] 13.9 µM
inactive: all other assays above

CCn1c2ccccc2c2ccccc21
active: [5] 164 µM | [7] 159 µM
not listed: [9] | [19]
inactive: all other assays above

Cc1cc(=O)[nH]c(C(C)C)n1
not listed: [16]
inactive: all other assays above

CCOCOCC
not listed: [4] | [18]
inactive: all other assays above

OCCCCl
not listed: [16] | [18]
inactive: all other assays above

O=c1cccc[nH]1
inactive: all assays above

CCCCCCCC/C=C\CCCCCCCC(=O)N(C)CC(=O)O
not listed: [19]
inactive: all other assays above
